# Laboratory results: PubChem BioAssay AID1259422 (The Scripps Research Institute Molecular Screening Center, 2018)
# Values joined by “and” are separate entries in the source; they are usually repeats but may differ in a detail not shown here. Identical values can stand only once. Out of some 640,000 compounds screened, about 9,300 (1.5%) were called active. Shown is part of a subset that was picked to be rich in actives. Unmarked numbers belong to inactive results. No stated cut-off is given here; in the data, active means inhibition above about 32%; inactive means the rest.
# Assay: TEAD-YAP interaction inhibition, primary screen, TEAD-YAP interaction inhibitor project, luminescence, HEK-TIYL cells (AID 1259422);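 further: 0% = median of test compound wells and 100% = reference inhibitor wells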
# Conditions: TEAD-Gal4/YAP UAS-luciferase luminescence, at 9.12 µM, stronger effect = higher value
row,Structure (SMILES),inhibition
1,CCOc1ccc(-c2cn(-c3ccc(OC)cc3)c(SCC(=O)Nc3ccccc3C)n2)cc1,-24.2%
2,CCOc1ccc(C(=O)Nc2sc3c(c2C(N)=O)CC(C)CC3)cc1 (configuration not stated),2.83%
3,COc1ccc(C)cc1S(=O)(=O)N1CCN(C)CC1,13.6%
4,N#Cc1ccc(C(=O)OCC(=O)Nc2ccc3c(c2)C(=O)c2ccccc2C3=O)cc1,-21.3%
5,COc1ccc(-c2csc(N3CCC(C)CC3)n2)cc1,-61.1%
6,Cc1ccccc1-n1c(=S)sc2c(=O)n(-c3ccccc3)c(SCc3cccc([N+](=O)[O-])c3)nc21,-6.72%
7,c1coc(-c2ccc3cnc(Nc4ccc(-n5cnc(N6CCOCC6)n5)cc4)nc3c2)n1,-7.9%
8,CNC(=O)C(=O)Nc1cc(OC)ccc1OC,10.2%
9,CCCCOc1ccc(NC(=O)C(C)Oc2ccc(OC)cc2)cc1 (configuration not stated),7.98%
10,CCN1C(=O)/C(=C\c2ccc(OC)cc2)SC1=S,6.61%
11,CC(=O)c1cccc(N2CC(O)=C(c3nc4ccccc4[nH]3)C2=N)c1,-5.18%
12,COc1ccccc1N1CCN(/N=C(\C)c2cccs2)CC1,-19.5%
13,O=C(CCc1nnc(-c2ccccc2)o1)NCCc1ccccc1Cl,-37.1%
14,CN(Cc1cccnc1)C(=O)c1cc(COc2ccc3ncccc3c2)on1,40.8% (active)
15,CC(=O)N1c2ccc(NC(=O)c3ccccc3)cc2C(C)(c2ccc(C)cc2)CC1(C)C (configuration not stated),13.9%
16,COC(=O)N/N=C\c1ccc(-c2cccc(Cl)c2)o1,-22.7%
17,O=C1CCCC2=C1C(c1ccc(Cl)cc1)Nc1ccc(C(=O)c3ccccc3)cc1N2 (configuration not stated),13.4%
18,COc1ccc(Cc2nc3sc4c(c3c(=O)n2N)CCCC4)cc1OC,29.2%
19,Cc1[nH]n(-c2ccc([N+](=O)[O-])cc2)c(=O)c1C=NCCN1CCN(C(=O)/C=C/c2ccccc2)CC1,13.1%
20,COc1ccc(C(=O)Nc2ccc3nc(N4CCCCC4)cc(C)c3c2)cc1OC,-0.5%
21,CCN=C1SC(CC(=O)Nc2ccccc2SC)C(=O)N1CC (configuration not stated),-3.27%
22,COCCNc1cc(-c2cncc(-c3ccc(F)cc3)c2)nc(C)n1,-1.76%
23,CCc1c(C(=O)N2CCN(c3cccc(Cl)c3)CC2)[nH]c(C)c1C(C)=O,52.2% (active)

row,Structure (SMILES),inhibition
1,O=C(c1cccc2nc3ccccc3nc12)N1CCCCCC1,-1.97%
2,O=C(Cn1cc([N+](=O)[O-])cn1)Nc1ccc(-c2noc(-c3ccccc3F)n2)cc1,-22%
3,CC(=O)CN1C(=O)c2ccccc2S1(=O)=O,-8.06%
4,O=C1CCCC2=C1C(c1ccccc1[N+](=O)[O-])C1=C(CCCC1=O)O2,-1.3%
5,Cc1nc2c(C(=O)NCc3ccc(F)cc3)cnn2c(C)c1Cc1cccc(Cl)c1,0.57%
6,Cc1ccccc1-n1c(-c2ccc(Br)cc2)n[nH]c1=S,-9.56%
7,CN(C)c1cc(-c2nnc(SCc3ccccn3)n2C)nc(N(C)C)n1,1.09%
8,CC(C)=CC(=O)Nc1ccc2c(c1)OCCO2,12.2%
9,COc1cc(Br)cc(/C=N\NC(=O)c2ccc(C)nc2)c1O,35.4% (active)
10,CN(c1nc(N)ncc1[N+](=O)[O-])C1CCCCC1,33.8% (active)
11,Cc1ccc(NC(=O)C(=O)NCCC2CCCCN2S(=O)(=O)c2ccc(C)cc2)cc1 (configuration not stated),17.1%
12,O=C(Nc1ccc(N2CCC(NCCc3ccco3)CC2)cc1)C1CCCC1,56.3% (active)
13,Cn1c2ccccc2n2cc(-c3ccc([N+](=O)[O-])cc3)nc12,-27.1%
14,CN1C(N)=NC(=O)/C1=C\c1ccc2c(c1)OCO2,-15%
15,CCCCCCOc1cccc(NC(=O)Cn2c(-c3nonc3N)nc3ccccc32)c1,10.4%
16,Cc1ccc(S(=O)(=O)NC(C)Cc2cccs2)cc1 (configuration not stated),5.37%
17,COc1ccc(NC(=O)CN(c2cc(C(F)(F)F)ccc2Cl)S(=O)(=O)c2ccccc2)cc1,56.2% (active)
18,CN(C)c1cccc(C(=O)N2CCN(c3cccc(Cl)c3)CC2)c1,32.4% (active)
19,O=C(NNS(=O)(=O)c1cccc(Cl)c1Cl)C12CC3CC(CC(C3)C1)C2,-2.41%
20,CCN(CC)c1ccc2cc(-c3nc4ccc(Cl)cc4[nH]3)c(=O)oc2c1,25.2%
21,Cc1cc(NC(=O)CSc2nc3cc4c(cc3cc2C#N)OCCO4)no1,2.38%
22,CCN(Cc1ccccc1)Cc1ccc([N+](=O)[O-])cc1,10.2%
23,COc1ccc(-c2nc(Nc3cc(OC)c(OC)c(OC)c3)c3[nH]cnc3n2)cc1,54% (active)

row,Structure (SMILES),inhibition
1,O=C(Nc1ccccc1C(F)(F)F)c1cc(S(=O)(=O)NC2CCCC2)ccc1F,1.13%
2,Cc1cc2nn(-c3ccccc3)nc2cc1NC(=S)NC(=O)c1oc2ccccc2c1C,7.4%
3,CNC(=O)c1ccccc1Nc1cc(NC(=O)Cc2ccc([N+](=O)[O-])cc2)ncc1C(F)(F)F,78.8% (active)
4,Oc1ccc(/C=N/Nc2ncc(F)c(N3CCOCC3)n2)c(O)c1,58.7% (active)
5,COc1ccc(-c2nc(Nc3cc(OC)c(OC)c(OC)c3)c3ncn(C(C)C)c3n2)cc1,23.6%
6,CN(CCO)c1ccc(/C=N/Nc2nncc3ccccc23)cc1,76.3% (active)
7,CCCCn1c(CNC(=O)c2cccc(OC)c2)nnc1SCC(=O)Nc1sc2c(c1C(=O)OCC)CCCC2,1.81%
8,Nc1nc(NCCCN2CCCC2=O)cc(Nc2ccccc2)n1,-3.84% and 0.61%
9,COc1ccc(OC)c(/C=N/NC(=O)COc2ccc(Br)cc2)c1,-1.77%
10,O=C1NC(=Nc2ccc(F)cc2)S/C1=C\c1cccs1,7.85%
11,CC(C)(C)c1ccc(C(=O)NNC(=O)C(=O)NCc2ccccc2)cc1,-5.07%
12,O=C(NCCOc1ccccc1)c1cnc(N2CCN(c3ccccn3)CC2)s1,-4.73%
13,CCOC(=O)N1CCN(C(=O)c2cc3cc4ccc(OC)cc4nc3o2)CC1,-1.56%
14,Cc1c(C2=N/C(=C/c3cccc(Cl)c3Cl)C(=O)O2)cccc1[N+](=O)[O-],-5.1%
15,Oc1c(CN2CCN(c3cccc(Cl)c3)CC2)cc(Br)c2cccnc12,5.69%
16,CC(C)n1cnc2c(NCCCN3CCCC3=O)nc(-c3csc4ccccc34)nc21,3.47%
17,Fc1ccccc1CSc1nc(NCC2CCCO2)c2ccccc2n1 (configuration not stated),0%
18,c1ccc(-n2ncc3c(N4CCCC4)ncnc32)cc1,37.8% (active)
19,CCC(C)NC(=O)C(C(F)(F)F)(C(F)(F)F)C(F)(F)F (configuration not stated),4.25%
20,Clc1ccccc1-c1noc(-c2ccc(-c3ccccc3)cc2)n1,6.4%
21,COc1cccc(-c2ccccc2NC(=O)C2CCN(Cc3ccccn3)CC2)c1,10.6%
22,COc1ccc(Cl)cc1NC(=O)CC1C(=O)NCCN1C(=S)Nc1ccccc1 (configuration not stated),2.46%
23,CCCCCNC(=O)c1cc(C)nc2ccccc12,2.15%

row,Structure (SMILES),inhibition
1,COCCCNc1ncnc2ccc(I)cc12,29.9%
2,N/C(=N\OC(=O)CCCOc1ccc(Cl)cc1Cl)c1nonc1N,-6.56%
3,CCCCOc1ccccc1C1C(C(=O)OCCOCC)=C(C)NC2=C1C(=O)CC(C)(C)C2 (configuration not stated),-1.41%
4,COC(=O)CNc1nc(Cl)nc(Nc2ccc(I)cc2C)n1,-1.03%
5,CCOc1ccc(/C(O)=C2/C(=O)C(=O)N(CCN(CC)CC)C2c2ccc(F)cc2)cc1C (configuration not stated),-0.51%
6,O=C(c1cc(-c2ccccc2Cl)on1)N1CCCCC1,0.6%
7,COc1ccc2nc3oc(C(=O)NC4CC4)cc3cc2c1,-62.4%
8,c1ccc2c(c1)OCC(c1nc3ccc(-c4ccncc4)cc3[nH]1)O2 (configuration not stated),-24.1%
9,Cc1[nH]c2ccccc2c1C(Nc1nccs1)c1ccccc1O (configuration not stated),2.06%
10,CC(C)=NOC(=O)CCS(=O)(=O)c1nc(-c2cccs2)cc(C(F)(F)F)n1,-33.7%
11,CN1CCc2nc(NC(=O)c3ccc(Cl)cc3Cl)sc2C1,-69.8%
12,O=C(Cc1cc(=O)[nH]c(=O)[nH]1)NCCCc1ccccc1,-5.86%
13,CCOC(=O)C(CC)Sc1nnc2c(n1)[nH]c1ccc(F)cc12 (configuration not stated),-2.45%
14,Cn1cc(-c2nc(Nc3ccc(-n4cnc(N5CCC(O)CC5)n4)cc3)ncc2Br)cn1,85.4% (active)
15,CCC(C)n1c(N(C)Cc2ccccc2)nc2c1c(=O)[nH]c(=O)n2C (configuration not stated),49.9% (active)
16,CC1CCN(C(=O)c2c[nH]c3ccc(S(=O)(=O)N(C)c4ccc(C(C)C)cc4)cc3c2=O)CC1,-1.81%
17,COc1ccc(NC(=O)/C(=C\c2ccc3c(c2)OCO3)NC(=O)c2ccccc2Cl)c(OC)c1,21.2%
18,COc1ccc(CN2CCN(Cc3cccnc3)CC2)cc1OCc1ccccc1,8.2%
19,CC(C)(C)C(=O)Nc1ccc(C(=O)Nc2nccs2)cc1,53.9% (active)
20,Cc1ccc2oc(C(=O)Nc3ccccc3F)cc(=O)c2c1,4.72%
21,CCOc1ccc(NC(=O)c2ccc(C#N)cc2F)cc1,-9.3%
22,FC(F)(F)c1cccc(Nc2ccc(Br)cn2)c1,9.99%
23,CCc1ccc(NC(=O)c2ncn[nH]2)cc1,47.9% (active)
